Our source for the binding signal values is publication PMC7862700, “An all-to-all approach to the identification of sequence-specific readers for epigenetic DNA modifications on cytosine”.

What all share (assay): DAPPL (digital affinity profiling via proximity ligation, sequencing); 10 mM Tris-HCl pH 7.5, 50 mM NaCl, 1 mM DTT, 4% glycerol, room temperature, 30 min; GST-TFs on glutathione beads, 16-mer random dsDNA library, 0.1% formaldehyde crosslink after washing; high values mean tight binding
In one experiment the target is T1, FEV (Homo sapiens, UniProt Q99581 1-238).
T1 sequence: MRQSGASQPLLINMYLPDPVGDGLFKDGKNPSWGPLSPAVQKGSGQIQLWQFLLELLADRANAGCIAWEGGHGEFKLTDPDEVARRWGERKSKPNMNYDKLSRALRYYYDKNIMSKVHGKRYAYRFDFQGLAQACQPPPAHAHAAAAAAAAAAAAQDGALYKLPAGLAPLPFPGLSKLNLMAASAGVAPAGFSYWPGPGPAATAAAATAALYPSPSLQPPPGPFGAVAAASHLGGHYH
Conditions: protein: recombinant; tags: N-terminal GST; dsDNA, one strand shown. The method, boiled down:
(§1)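 Binding signal is defined as a hexamer's read frequency for one factor over its frequency for the tag-only sample. To obtain reads, GST-fused human transcription factors were expressed in yeast, captured on glutathione beads, barcoded with DNA and pooled with that sample. Pools met 200 nmole of a 16-mer random double-stranded DNA library in Tris/NaCl/DTT/glycerol buffer for 30 min at room temperature before washing, 0.1% formaldehyde crosslinking, proximity ligation (BsaI/T4 ligase, 1 h, 37 °C), PCR and Illumina NextSeq500 sequencing.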

The target in another experiment is ETV5 (Homo sapiens, UniProt P41161 1-510). The following applies: protein: recombinant; tags: N-terminal GST; dsDNA, one strand shown. The method, boiled down: as §1
For the next experiment, the target named is HSF1 (Homo sapiens, UniProt Q00613 1-529). The following applies: protein: recombinant; tags: N-terminal GST; chain copies: 3; dsDNA, one strand shown. The procedure, abridged: as §1
In a further experiment the target is T2, SPIC (Homo sapiens, UniProt Q8N5J4 1-248).
T2 sequence: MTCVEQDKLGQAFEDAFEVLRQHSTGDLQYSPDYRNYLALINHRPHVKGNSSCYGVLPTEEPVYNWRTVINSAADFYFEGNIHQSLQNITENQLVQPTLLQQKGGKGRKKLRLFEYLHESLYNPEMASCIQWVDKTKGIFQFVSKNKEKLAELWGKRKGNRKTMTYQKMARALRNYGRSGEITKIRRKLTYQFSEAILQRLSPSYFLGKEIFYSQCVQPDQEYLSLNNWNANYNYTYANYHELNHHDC
The following applies: protein: recombinant; tags: N-terminal GST; dsDNA, one strand shown. The procedure, abridged:
as §1

A further experiment concerns the target ELF4 (Homo sapiens, UniProt Q99607 1-663). Conditions: protein: recombinant; tags: N-terminal GST; dsDNA, one strand shown. The method, boiled down:
as §1

The target of another experiment is T3, ELK4 (Homo sapiens, UniProt P28324-2 1-405).
T3 sequence: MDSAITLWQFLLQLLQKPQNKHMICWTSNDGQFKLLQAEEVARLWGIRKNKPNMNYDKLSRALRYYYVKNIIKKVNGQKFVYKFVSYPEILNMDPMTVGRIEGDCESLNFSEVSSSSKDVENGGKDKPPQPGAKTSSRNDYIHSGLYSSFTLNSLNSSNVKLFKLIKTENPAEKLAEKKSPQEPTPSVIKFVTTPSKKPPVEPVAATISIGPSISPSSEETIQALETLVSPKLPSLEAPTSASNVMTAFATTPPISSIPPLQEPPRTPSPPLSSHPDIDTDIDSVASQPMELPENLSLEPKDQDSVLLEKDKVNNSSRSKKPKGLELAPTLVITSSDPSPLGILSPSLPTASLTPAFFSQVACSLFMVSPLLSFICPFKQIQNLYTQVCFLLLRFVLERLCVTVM
The following applies: protein: recombinant; tags: N-terminal GST; dsDNA, one strand shown. The procedure, abridged:
as §1

For the next experiment, the target named is T4, ETV2 (Homo sapiens, UniProt O00321 1-342).
T4 sequence: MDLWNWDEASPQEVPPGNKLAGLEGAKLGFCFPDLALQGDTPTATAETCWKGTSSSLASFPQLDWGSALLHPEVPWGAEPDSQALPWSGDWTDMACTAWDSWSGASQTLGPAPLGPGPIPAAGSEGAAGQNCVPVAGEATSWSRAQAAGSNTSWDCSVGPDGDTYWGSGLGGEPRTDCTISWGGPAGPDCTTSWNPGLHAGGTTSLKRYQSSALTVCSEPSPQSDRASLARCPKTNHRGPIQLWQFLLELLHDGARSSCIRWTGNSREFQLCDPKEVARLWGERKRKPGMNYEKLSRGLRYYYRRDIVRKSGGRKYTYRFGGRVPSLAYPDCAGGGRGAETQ
The following applies: protein: recombinant; tags: N-terminal GST; dsDNA, one strand shown. The method, boiled down:
as §1

Another experiment deals with T5, ELF3 (Homo sapiens, UniProt P78545 1-371).
T5 sequence: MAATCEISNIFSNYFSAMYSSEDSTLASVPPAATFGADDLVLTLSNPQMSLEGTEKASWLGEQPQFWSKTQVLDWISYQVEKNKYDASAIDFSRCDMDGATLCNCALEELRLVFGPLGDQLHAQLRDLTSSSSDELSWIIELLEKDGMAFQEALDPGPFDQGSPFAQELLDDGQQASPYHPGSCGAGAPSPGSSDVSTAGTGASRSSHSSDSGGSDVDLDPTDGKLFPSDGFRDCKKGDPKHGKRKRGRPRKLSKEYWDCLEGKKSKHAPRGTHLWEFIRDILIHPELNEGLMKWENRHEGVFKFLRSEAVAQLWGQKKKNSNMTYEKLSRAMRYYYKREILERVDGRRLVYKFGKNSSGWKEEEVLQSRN
Conditions: protein: recombinant; tags: N-terminal GST; dsDNA, one strand shown. The procedure, abridged:
as §1

For another experiment, the target named is CRX (Homo sapiens, UniProt O43186 1-299). Conditions: protein: recombinant; tags: N-terminal GST; dsDNA, one strand shown. The procedure, abridged: as §1
In another experiment the target is ETV1 (Homo sapiens, UniProt P50549 1-477). The following applies: protein: recombinant; tags: N-terminal GST; dsDNA, one strand shown. The procedure, abridged: as §1
The next experiment deals with T6, ERF (Homo sapiens, UniProt P50548 1-548).
T6 sequence: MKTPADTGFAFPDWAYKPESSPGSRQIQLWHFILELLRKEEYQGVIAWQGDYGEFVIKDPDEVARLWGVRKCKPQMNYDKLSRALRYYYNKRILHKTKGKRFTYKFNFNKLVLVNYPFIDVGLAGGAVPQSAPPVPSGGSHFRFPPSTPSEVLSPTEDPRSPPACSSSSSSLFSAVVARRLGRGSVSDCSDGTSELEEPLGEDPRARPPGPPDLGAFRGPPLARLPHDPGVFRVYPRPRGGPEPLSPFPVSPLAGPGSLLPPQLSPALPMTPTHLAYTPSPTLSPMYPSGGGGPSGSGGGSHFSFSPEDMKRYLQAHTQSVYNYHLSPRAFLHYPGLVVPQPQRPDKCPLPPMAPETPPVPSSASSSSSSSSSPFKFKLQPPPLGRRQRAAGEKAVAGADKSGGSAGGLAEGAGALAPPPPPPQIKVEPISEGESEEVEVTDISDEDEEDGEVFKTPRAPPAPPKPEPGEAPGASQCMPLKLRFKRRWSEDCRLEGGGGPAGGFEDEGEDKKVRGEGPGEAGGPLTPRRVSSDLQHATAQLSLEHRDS
Conditions: protein: recombinant; tags: N-terminal GST; dsDNA, one strand shown. The procedure, abridged: as §1

The next experiment concerns the target T7, ETV3L (Homo sapiens, UniProt Q6ZN32 1-361).
T7 sequence: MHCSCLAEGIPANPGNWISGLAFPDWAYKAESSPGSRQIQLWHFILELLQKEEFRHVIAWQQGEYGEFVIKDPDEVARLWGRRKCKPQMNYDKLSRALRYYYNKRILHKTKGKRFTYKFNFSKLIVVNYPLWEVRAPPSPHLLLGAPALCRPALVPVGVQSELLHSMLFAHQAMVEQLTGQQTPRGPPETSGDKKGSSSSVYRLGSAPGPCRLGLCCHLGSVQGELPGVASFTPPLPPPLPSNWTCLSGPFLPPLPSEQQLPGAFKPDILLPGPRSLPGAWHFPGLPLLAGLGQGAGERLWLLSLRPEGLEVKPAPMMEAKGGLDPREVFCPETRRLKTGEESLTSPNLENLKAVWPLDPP
Conditions: protein: recombinant; tags: N-terminal GST; dsDNA, one strand shown. The method, boiled down:
as §1

In another experiment the target is T8, ETS2 (Homo sapiens, UniProt P15036 1-469).
T8 sequence: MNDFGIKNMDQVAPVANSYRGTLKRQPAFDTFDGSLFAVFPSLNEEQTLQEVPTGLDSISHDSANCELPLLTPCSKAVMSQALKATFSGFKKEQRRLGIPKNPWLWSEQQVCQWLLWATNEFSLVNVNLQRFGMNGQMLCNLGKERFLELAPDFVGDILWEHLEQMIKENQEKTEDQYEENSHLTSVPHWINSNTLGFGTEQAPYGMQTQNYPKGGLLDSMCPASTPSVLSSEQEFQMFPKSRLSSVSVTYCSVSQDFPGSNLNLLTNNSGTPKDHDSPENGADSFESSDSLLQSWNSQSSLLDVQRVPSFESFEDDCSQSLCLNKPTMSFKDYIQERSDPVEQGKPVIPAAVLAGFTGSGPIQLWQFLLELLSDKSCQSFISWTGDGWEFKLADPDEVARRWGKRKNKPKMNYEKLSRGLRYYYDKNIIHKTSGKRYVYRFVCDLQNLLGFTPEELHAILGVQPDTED
The following applies: protein: recombinant; tags: N-terminal GST; dsDNA, one strand shown. The method, boiled down: as §1

The target in a further experiment is T9, SPDEF (Homo sapiens, UniProt O95238 1-335).
T9 sequence: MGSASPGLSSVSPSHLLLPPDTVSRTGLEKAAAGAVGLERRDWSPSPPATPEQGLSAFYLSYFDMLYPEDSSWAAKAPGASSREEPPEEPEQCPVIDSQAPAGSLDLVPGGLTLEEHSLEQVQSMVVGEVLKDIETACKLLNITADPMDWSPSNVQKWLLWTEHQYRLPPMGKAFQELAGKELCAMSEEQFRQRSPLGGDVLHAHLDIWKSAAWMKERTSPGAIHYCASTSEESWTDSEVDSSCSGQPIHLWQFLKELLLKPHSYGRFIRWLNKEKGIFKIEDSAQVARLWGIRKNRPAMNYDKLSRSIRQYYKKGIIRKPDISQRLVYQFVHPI
Conditions: protein: recombinant; tags: N-terminal GST; dsDNA, one strand shown. The procedure, abridged: as §1

For the next experiment, the target named is T10, ETV7 (Homo sapiens, UniProt Q9Y603 1-341).
T10 sequence: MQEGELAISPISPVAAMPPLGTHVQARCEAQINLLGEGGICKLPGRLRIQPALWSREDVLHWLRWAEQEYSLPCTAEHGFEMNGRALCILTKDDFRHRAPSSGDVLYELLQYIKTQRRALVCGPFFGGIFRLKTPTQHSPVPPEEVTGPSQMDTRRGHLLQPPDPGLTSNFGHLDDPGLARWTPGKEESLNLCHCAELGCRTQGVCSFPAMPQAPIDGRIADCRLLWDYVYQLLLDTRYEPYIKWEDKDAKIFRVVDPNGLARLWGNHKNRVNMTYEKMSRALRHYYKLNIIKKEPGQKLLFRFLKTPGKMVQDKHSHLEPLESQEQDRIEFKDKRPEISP
The following applies: protein: recombinant; tags: N-terminal GST; dsDNA, one strand shown. The procedure, abridged:
as §1

For a further experiment, the target named is T11, ELF5 (Homo sapiens, UniProt Q9UKW6-2 1-255).
T11 sequence: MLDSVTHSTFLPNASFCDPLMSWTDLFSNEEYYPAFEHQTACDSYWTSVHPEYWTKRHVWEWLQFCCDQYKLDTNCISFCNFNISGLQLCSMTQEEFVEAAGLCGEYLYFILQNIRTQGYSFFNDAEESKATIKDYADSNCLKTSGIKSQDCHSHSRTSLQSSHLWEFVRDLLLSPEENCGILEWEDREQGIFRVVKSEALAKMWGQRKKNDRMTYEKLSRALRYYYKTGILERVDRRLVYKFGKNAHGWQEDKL
The following applies: protein: recombinant; tags: N-terminal GST; dsDNA, one strand shown. The procedure, abridged:
as §1

For a further experiment, the target named is T12, ETV3 (Homo sapiens, UniProt P41162-2 1-143).
T12 sequence: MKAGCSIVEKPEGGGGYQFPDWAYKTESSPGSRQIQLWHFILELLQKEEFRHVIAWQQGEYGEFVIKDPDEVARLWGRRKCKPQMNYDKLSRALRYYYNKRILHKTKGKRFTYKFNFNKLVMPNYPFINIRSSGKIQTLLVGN
Conditions: protein: recombinant; tags: N-terminal GST; dsDNA, one strand shown. The procedure, abridged:
as §1

In the next experiment the target is ETV6 (Homo sapiens, UniProt P41212 1-452). The following applies: protein: recombinant; tags: N-terminal GST; dsDNA, one strand shown. The procedure, abridged:
as §1

Chain of ETV6 (P41212 whole entry): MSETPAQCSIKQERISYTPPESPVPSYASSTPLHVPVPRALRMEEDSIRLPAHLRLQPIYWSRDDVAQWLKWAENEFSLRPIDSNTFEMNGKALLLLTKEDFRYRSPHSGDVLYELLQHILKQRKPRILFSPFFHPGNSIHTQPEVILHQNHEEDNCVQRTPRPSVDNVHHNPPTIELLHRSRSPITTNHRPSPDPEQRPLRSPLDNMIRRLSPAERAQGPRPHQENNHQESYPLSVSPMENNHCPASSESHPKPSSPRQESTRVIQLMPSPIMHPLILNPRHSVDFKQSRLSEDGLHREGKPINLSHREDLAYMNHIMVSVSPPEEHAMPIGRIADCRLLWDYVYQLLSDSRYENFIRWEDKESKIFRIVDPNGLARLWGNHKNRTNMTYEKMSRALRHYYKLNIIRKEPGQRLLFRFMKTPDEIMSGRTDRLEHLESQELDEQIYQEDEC
Chain of CRX (O43186 whole entry): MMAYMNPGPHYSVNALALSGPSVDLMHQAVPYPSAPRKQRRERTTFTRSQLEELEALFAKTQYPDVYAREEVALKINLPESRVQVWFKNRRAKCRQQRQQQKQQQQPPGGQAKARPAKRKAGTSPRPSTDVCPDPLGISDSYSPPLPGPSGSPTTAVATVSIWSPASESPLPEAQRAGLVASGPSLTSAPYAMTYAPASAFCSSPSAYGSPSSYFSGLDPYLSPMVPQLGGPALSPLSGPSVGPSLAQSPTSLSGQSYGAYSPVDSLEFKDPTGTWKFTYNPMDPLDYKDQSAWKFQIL
Chain of ELF4 (Q99607 whole entry): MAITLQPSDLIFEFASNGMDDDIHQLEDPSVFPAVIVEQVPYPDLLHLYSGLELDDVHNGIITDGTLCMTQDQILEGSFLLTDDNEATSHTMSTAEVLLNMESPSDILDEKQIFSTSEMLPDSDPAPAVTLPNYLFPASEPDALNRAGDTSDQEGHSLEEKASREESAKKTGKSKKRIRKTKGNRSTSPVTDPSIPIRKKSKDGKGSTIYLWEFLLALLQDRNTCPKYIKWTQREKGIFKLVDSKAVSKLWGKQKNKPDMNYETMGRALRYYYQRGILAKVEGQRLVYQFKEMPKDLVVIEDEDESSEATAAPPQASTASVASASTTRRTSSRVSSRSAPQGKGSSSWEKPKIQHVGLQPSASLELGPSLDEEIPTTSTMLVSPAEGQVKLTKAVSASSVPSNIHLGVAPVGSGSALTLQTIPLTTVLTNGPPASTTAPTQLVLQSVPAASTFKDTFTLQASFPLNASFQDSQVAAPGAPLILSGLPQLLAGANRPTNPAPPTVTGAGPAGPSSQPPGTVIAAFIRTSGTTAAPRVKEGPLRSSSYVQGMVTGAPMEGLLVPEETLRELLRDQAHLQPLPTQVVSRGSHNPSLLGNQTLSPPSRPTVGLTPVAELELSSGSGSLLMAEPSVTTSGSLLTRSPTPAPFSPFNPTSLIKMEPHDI
Chain of ETV5 (P41161 whole entry): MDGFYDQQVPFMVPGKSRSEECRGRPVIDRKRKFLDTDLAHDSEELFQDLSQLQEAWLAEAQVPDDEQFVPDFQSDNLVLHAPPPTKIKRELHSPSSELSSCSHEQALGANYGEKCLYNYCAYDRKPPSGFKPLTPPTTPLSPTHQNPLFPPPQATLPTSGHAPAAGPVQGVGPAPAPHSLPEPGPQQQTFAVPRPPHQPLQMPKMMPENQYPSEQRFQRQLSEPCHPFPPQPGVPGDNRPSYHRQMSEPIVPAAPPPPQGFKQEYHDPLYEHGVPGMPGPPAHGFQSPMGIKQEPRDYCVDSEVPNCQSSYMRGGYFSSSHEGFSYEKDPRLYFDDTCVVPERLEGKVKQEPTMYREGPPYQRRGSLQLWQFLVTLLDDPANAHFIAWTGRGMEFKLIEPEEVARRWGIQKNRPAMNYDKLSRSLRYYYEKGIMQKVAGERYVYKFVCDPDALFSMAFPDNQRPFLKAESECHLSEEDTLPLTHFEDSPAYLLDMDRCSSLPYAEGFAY
Chain of ETV1 (P50549 whole entry): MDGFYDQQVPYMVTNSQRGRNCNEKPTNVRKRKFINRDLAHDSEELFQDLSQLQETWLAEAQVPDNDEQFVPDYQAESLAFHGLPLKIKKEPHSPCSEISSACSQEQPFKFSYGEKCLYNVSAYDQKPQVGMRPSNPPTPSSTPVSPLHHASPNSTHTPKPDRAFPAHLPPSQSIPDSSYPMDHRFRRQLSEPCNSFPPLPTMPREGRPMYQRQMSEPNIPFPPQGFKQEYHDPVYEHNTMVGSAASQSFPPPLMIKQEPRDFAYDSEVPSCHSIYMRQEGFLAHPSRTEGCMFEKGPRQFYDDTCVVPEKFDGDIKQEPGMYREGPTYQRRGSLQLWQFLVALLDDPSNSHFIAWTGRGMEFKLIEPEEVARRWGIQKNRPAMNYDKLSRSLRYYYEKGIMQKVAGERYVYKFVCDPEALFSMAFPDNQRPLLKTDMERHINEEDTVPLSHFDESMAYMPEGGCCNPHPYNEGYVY
Chain of HSF1 (Q00613 whole entry): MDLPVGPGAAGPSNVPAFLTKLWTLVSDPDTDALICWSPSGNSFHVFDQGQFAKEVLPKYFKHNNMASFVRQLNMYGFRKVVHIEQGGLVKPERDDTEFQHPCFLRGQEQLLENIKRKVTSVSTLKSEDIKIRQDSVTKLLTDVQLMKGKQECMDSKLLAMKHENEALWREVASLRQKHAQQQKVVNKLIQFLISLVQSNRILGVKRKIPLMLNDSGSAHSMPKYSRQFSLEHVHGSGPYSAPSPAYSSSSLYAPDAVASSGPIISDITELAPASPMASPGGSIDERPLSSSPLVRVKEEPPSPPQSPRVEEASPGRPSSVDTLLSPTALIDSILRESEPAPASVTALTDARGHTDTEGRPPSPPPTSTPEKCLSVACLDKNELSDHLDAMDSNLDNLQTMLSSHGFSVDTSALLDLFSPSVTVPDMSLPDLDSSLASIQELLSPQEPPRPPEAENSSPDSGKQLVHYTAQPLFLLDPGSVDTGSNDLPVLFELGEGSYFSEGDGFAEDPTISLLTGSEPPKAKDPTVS

CCTGTT: the binding signal with FEV was 1.67 fold enrichment (6-mer frequency, TF over GST control); with ETV5, 1.79 fold enrichment (6-mer frequency, TF over GST control); in the experiment with HSF1 it was 1.2 fold enrichment (6-mer frequency, TF over GST control); with SPIC, 1.91 fold enrichment (6-mer frequency, TF over GST control); with ELF4, 1.72 fold enrichment (6-mer frequency, TF over GST control); in the experiment with ELK4 it was 1.55 fold enrichment (6-mer frequency, TF over GST control). For the same sequence, the binding signal in the experiment with ETV2 was 1.62 fold enrichment (6-mer frequency, TF over GST control); with ELF3, 1.62 fold enrichment (6-mer frequency, TF over GST control); with CRX, 1.21 fold enrichment (6-mer frequency, TF over GST control); with ETV1 it was 1.69 fold enrichment (6-mer frequency, TF over GST control); in the experiment with ERF, 1.66 fold enrichment (6-mer frequency, TF over GST control); in the experiment with ETV3L, 1.79 fold enrichment (6-mer frequency, TF over GST control). Besides, the binding signal was 1.8 fold enrichment (6-mer frequency, TF over GST control) in the experiment with ETS2; 2.09 fold enrichment (6-mer frequency, TF over GST control) with SPDEF; 1.63 fold enrichment (6-mer frequency, TF over GST control) with ETV7; 2.1 fold enrichment (6-mer frequency, TF over GST control) with ELF5; 1.9 fold enrichment (6-mer frequency, TF over GST control) with ETV3; 1.73 fold enrichment (6-mer frequency, TF over GST control) in the experiment with ETV6.
